Laboratory results: PubChem BioAssay
Activity calls are given as the source filed them. No rule for the calls is given here.

Assay: inhibition of Brca1/Bard1 split-luciferase complementation, confirmation, counter-screen for Mdm2/MdmX interaction inhibitor project, luminescence, single concentration (AID 504668)
Settings: Brca1/Bard1 bimolecular luciferase complementation counterscreen, at 8 µM, active compounds read high

SMILES	inhibition
CC(C)CC[n+]1ccccc1/C=C/c1ccc(N(C)C)cc1	26.6% (active)
Cc1nc(/N=C(\N)NC(=O)NC2CCCCC2)nc2ccccc12	34.4% (active)
Cc1ccccc1OCC(O)Cn1c(=N)n(Cc2ccccc2)c2ccccc21 (centres undefined)	28.9% (active)
C=CCc1cccc(/C=N/NC(=O)CNc2ccccc2)c1O	32.9% (active)
O=C(CCCN1C(=O)/C(=C\c2ccccc2)SC1=S)Nc1ccccc1O	30.3% (active)
CC(C)CCNC(=O)C(c1ccncc1)N(Cc1cccs1)C(=O)Cn1nnc(-c2ccc(F)cc2)n1 (centres undefined)	26.3% (active)
COc1ccc(C(=O)O/N=C(\N)Cc2ccc(Cl)c(Cl)c2)cc1OC	26.9% (active)
O=C(NC1CCCc2c1cnn2-c1ccccc1F)c1ccccn1 (centres undefined)	28.6% (active)
O=C(Nc1ccc(Cl)c(Cl)c1)Nc1ccc(Br)cc1F	35.2% (active)
O=C(N/N=C\c1c(O)ccc2ccccc12)c1ccc(O)cc1	31.7% (active)
Cc1cc(C)cc(OCc2nc3ncc(Br)cc3[nH]2)c1	30.8% (active)
Cc1ccc(NC(=O)c2cc3ccccc3oc2=O)cc1S(=O)(=O)N(C)C	25.9% (active)
Cc1ccc(CSC(Nc2ccc(F)cc2)=C(C#N)C#N)cc1	24.3% (active)
Cc1ccc(C(=O)Nc2nc(-c3ccccn3)cs2)s1	34.6% (active)
C=CC(=O)N1c2ccccc2Sc2ccc(NC(=O)OCC)cc21	35.2% (active)
CC(=O)c1sc(NC(=O)C2(F)C(F)(F)C(F)(F)C(F)(F)C(F)(F)C2(F)F)nc1C	28.7% (active)
O=C1Nc2cccnc2N(C(=O)CCl)c2ccccc21	31.2% (active)
CC(=O)Nc1nc(C)c(-c2csc(Nc3ccc(S(N)(=O)=O)cc3)n2)s1	31.7% (active)
CCOC(=O)c1cccc2c1-c1ccccc1/C2=N/O	30.6% (active)
N#CC1=C(N)C(C#N)(C#N)C(c2cccnc2)C2CC(c3ccccc3)CC=C12 (centres undefined)	23.1% (active)

SMILES	inhibition
COc1ccccc1-c1cc(C(F)(F)F)nc(S(=O)(=O)CCCC(=O)NC(C)C)n1	31.4% (active)
COc1ccc(-n2nc(C(=O)c3cccs3)cc(-c3nc4ccccc4[nH]3)c2=N)cc1	30.8% (active)
CCOc1ccc2[nH]c3c(N4CCc5ccccc5C4)ncnc3c2c1	35.8% (active)
Cc1ccc2cc(CN(CC3CCCO3)C(=S)Nc3ccccc3)c(=O)[nH]c2c1C (centres undefined)	35.3% (active)
CCOc1ccc(N=Nc2ccc(O)c3ncccc23)cc1	23.3% (active)
COc1cc(NS(=O)(=O)c2ccc(N/C=C(\C#N)c3nc4cc(Cl)ccc4o3)cc2)nc(OC)n1	35.2% (active)
CC(C)C(=O)N1CCN(c2ccc(NC(=O)c3ccc([N+](=O)[O-])o3)cc2)CC1	23.4% (active)
Cc1nc(-n2[nH]c3c(c2=O)CCCC3)[nH]c(=O)c1Cc1ccccc1	30.8% (active)
COc1ccccc1-c1cc(C(F)(F)F)nc(S(=O)(=O)CCCC(=O)Nc2cc(C)on2)n1	32.8% (active)
N=c1c2c(-c3ccccc3)c(-c3ccccc3)n(Cc3ccco3)c2ncn1Cc1ccco1	31.4% (active)
CN(C)CCCNC(=S)NCC(c1ccc(Cl)cc1Cl)c1c[nH]c2ccccc12 (centres undefined)	29.2% (active)
CN1C(=O)/C(=C\c2cc(N=Nc3ccccc3)ccc2O)SC1=S	34.4% (active)
COc1ccc(N/N=C(/N=Nc2nc(C)cc(=O)[nH]2)c2ccccc2)cc1	30.7% (active)
N=c1n(CCN2CCCCC2)c2ccccc2n1CC(O)c1cccc(Br)c1 (centres undefined)	34.4% (active)
CCN(CC)S(=O)(=O)c1cc(OC)ccc1N=Nc1ccc(O)c2ncccc12	35.8% (active)
CC[C@]1(c2ccccc2OC)ON(c2ccccc2C(F)(F)F)C1=O	34.6% (active)
COc1ccc2c(C(=O)CCl)c[nH]c2c1	24.1% (active)
O=C1c2cccc3c([N+](=O)[O-])ccc(c23)C(=O)N1c1nccs1	27% (active)
Cn1c(/C=C/c2ccc(Br)cc2)c([N+](=O)[O-])c(=O)n(C)c1=O	23.9% (active)
